Results taken from PubChem BioAssay AID2384 (Southern Research Specialized Biocontainment Screening …, 2010).
Screen size: about 2,300 compounds; about 1,100 (48%) were called active. The rule behind the calls is not given here. So high a share suggests a set chosen from earlier hits. This is one part of the list. Where a call stands in place of a potency, no number is given. Potency and affinity values are given separately.

Assay: inhibitors in S. typhi counter-screen strain, dose response, counter-screen for PhoP regulon inhibitor project, fluorescence, 4 h (AID 2384)
Conditions: S. typhi GFP reporter counter-screen; series mostly up to 150 µM

Structure (SMILES) | inhibition
CCNC(=S)Nc1cccc(S(=O)(=O)Nc2ccccc2OC)c1 | inactive
Cc1ccc(S(=O)(=O)N(Cc2n[nH]c(=S)n2-c2ccccc2)c2ccccc2)cc1 | inactive
CCN(C1CCCCC1)S(=O)(=O)c1ccc(OC)c(C)c1 | inactive
Cc1cnc(C(=O)Nc2nnc(C)s2)cn1 | inactive
CN1CCCN(S(=O)(=O)c2ccc3c(c2)OCCO3)CC1 | inactive
O=C(O)C1Cc2ccccc2CN1S(=O)(=O)c1ccc2ccccc2c1 (stereo not given) | inactive
O=S(=O)(Nc1cccc(-c2cn3c(n2)SCC3)c1)c1ccc(F)cc1F | inactive
CCC(CC)C(=O)NCCc1cc2ccc(C)cc2[nH]c1=O | inactive
COc1ccc(NC(=O)N(CCc2ccccc2)Cc2cc3c(C)cc(C)cc3[nH]c2=O)cc1 | inactive
COc1ccc(Cl)cc1-c1n[nH]c(=S)o1 | inactive
CC1CC1C(=O)Nc1nc2ccc(S(C)(=O)=O)cc2s1 (stereo not given) | inactive
Cc1ccc(N2C(=O)[C@@H]3[C@H](C2=O)[C@H]2C=CC=NN2[C@@H]3C(=O)Nc2ccc(Cl)cc2)cc1 | inactive
COc1ccccc1CNC(=O)Cn1c(=O)oc2cc(S(=O)(=O)N3CCCC3)ccc21 | inactive
COc1cccc(NC(=O)COC(=O)Cc2ccccc2[N+](=O)[O-])c1 | inactive
Cc1ccc(NC(=O)c2sccc2C)cc1[N+](=O)[O-] | inactive
O=C(Nc1ccc(Cl)cc1)c1cccs1 | inactive
O=C(N/N=C/c1cccc(OCc2ccccc2)c1)c1cccs1 | inactive
Cc1ccc(NC2OC(CO)C(O)C(O)C2O)cc1 (stereo not given) | inactive
O=C1CC(NC(=O)C(F)(F)F)=NN1c1ccccc1 | inactive
Cc1nc2ccc(NC(=O)C(F)(F)F)cc2o1 | inactive
NS(=O)(=O)c1cc2c(cc1Cl)NC(Cc1ccccc1)NS2(=O)=O (stereo not given) | inactive
CCOc1cc(S(=O)(=O)N2CCN(CC)CC2)ccc1Cl | inactive
c1ccc2cc(CSCc3nc4ccccc4[nH]3)ccc2c1 | inactive
CCOC(=O)C1CCN(C(=O)CCc2nc3ccccc3[nH]2)CC1 | inactive
C#CCOCCOCCOCCNc1nc(N2CCN(C(=O)CCCCCCCCCCNC(=O)[C@H]([C@@H](C)CC)n3cc(CCCCN=C(N)N)nn3)CC2)nc(N2CCN(C(=O)CCCCCCCCCCNC(=O)[C@@H]([C@H](C)O)n3cc(C)nn3)CC2)n1 | inactive
C#CCOCCOCCOCCNc1nc(N2CCN(C(=O)CCCCCCCCCCNC(=O)[C@@H](CCSC)n3cc(CCO)nn3)CC2)nc(N2CCN(C(=O)CCCCCCCCCCNC(=O)[C@H]([C@@H](C)CC)n3cc(CCCCCN)nn3)CC2)n1 | inactive
c1cc2c(cc1Oc1nc(N3CCOCC3)nc(N3CCOCC3)n1)OCO2 | inactive
COc1cc(CNC(=O)CCC(=O)N2C[C@H]3C[C@H](C2)c2cccc(=O)n2C3)cc(OC)c1OC | inactive
CC1(C)Cc2c(sc(NC(=O)COc3ccc(Cl)cc3)c2C(N)=O)C(C)(C)N1 | inactive
CCC(=O)N(Cc1cc2cc(OC)ccc2[nH]c1=O)c1ccc(C)cc1C | inactive
